Records with an inconclusive call do not appear. A call without a number means that no potency is given here. The source made the active and inactive calls. Calls come from the whole dose curve; as a rule, active = well fitted curve in the direction sought with a large enough effect; inconclusive = small, poorly fitted or top-dose-only effect, or another doubt; inactive = no such curve, though single readings can be large; an effect the other way counts as inactive or inconclusive.
Biological target: Protein phosphatase 1D (Homo sapiens) (UniProt O15297)
Sequence (O15297 whole entry, looked up): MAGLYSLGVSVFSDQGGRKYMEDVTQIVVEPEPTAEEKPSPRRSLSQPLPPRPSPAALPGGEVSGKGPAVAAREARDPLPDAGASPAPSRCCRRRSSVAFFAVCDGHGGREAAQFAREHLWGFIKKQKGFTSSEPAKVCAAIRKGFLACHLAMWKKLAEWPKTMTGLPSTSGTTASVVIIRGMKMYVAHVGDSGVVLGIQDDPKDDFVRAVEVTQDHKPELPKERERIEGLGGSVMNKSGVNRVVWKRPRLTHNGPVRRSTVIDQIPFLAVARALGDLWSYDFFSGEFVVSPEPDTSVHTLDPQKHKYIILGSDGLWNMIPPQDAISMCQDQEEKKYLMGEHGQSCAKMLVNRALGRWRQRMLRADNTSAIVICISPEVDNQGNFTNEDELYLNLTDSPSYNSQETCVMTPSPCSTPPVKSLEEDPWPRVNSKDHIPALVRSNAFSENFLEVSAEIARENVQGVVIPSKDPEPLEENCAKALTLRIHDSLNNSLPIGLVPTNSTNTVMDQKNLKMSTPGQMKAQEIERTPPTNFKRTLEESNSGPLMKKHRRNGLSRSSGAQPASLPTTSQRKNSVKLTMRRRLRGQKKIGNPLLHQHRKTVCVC
Assay: RapidFire Mass Spectrometry qHTS Assay for Modulators of WT P53-Induced Phosphatase 1 (WIP1) (AID 1347424);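 note: amount of dephosphorylated VEPPL-S-QETFS peptide product formed by WIP1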; note: potency is the fitted concentration of half-maximal effect
Conditions: WIP1 dephosphorylation of phosphopeptide, RapidFire MS; series mostly up to 128 µM
In short: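 Mass-spectrometric measurement of dephosphorylated peptide after a 5 min room-temperature reaction of 10 nM WIP1 with 2 uM phosphopeptide, following 1 h compound preincubation in 30 mM MgCl2 buffer.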

| Structure (SMILES) | Potency |
| --- | --- |
| O=C(O)CCCOc1ccc(Cl)cc1Cl | inactive |
| CN[C@@H](C)[C@H](O)c1ccccc1 | inactive |
| CCCCCCCCCCCCCCCC[N+](C)(C)C | inactive |
| CCCCCCCCCC(CC)c1ccc(S(=O)(=O)O)cc1 (configuration not stated) | 1 µM (active) |
| CO/C=C(/C(=O)OC)c1ccccc1Oc1cc(Oc2ccccc2C#N)ncn1 | inactive |
| Nc1ccc(N=Nc2ccccc2)cc1 | inactive |
| CC(=O)[O][Hg][c]1ccccc1 | 28.2 µM (active) |

Biological target: Protein phosphatase 1D (Homo sapiens) (UniProt O15297)
Assay: Rhodamine-PBP qHTS Assay for Modulators of WT P53-Induced Phosphatase 1 (WIP1) (AID 1347425)
Conditions: recombinant WIP1, Rhodamine-PBP phosphate fluorescence, real-time; series mostly up to 116 µM
In short: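 5 nM WIP1 + 10 uM Rh-PBP, 50 mM Tris pH 7.5, 30 mM MgCl2, 1 mM TCEP, 0.1 mM EGTA, BSA; cpds pinned, 1 hr RT; + 10 uM phosphopeptide; fluorescence 1-min reads x 11 min; delta = f1 - f0.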

| Structure (SMILES) | outcome |
| --- | --- |
| O=C(O)CCCOc1ccc(Cl)cc1Cl | inactive |
| CN[C@@H](C)[C@H](O)c1ccccc1 | inactive |
| CCCCCCCCCCCCCCCC[N+](C)(C)C | inactive |
| CO/C=C(/C(=O)OC)c1ccccc1Oc1cc(Oc2ccccc2C#N)ncn1 | inactive |
| Nc1ccc(Cl)cc1N | inactive |
